# Results filed as inconclusive are left out. Activity calls are given as the source filed them. How the source made its calls, unless noted: active means hit-call score of the fitted dose curve at least 0.9, where 1 is the maximum; inconclusive means response in the unintended direction; inactive means score below 0.9.
# Legend:
# [1] = test system: Thyroperoxidase (TPO), gene 54314; assay: CCTE_Simmons_AUR_rTPO: CCTE's Amplex UltraRed Assay for Thyroperoxidase (TPO) Inhibition, Simmons Lab (AID 2283662);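 on AC50: potency for loss of signal meaning inhibition of peroxidase activity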
# Outline: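 Rat thyroid microsomes (5 ug protein) were incubated with test compound (8 concentrations, 5 nM–87.5 uM final, 0.5% DMSO), 25 uM Amplex UltraRed and 300 uM H2O2 in 200 mM phosphate buffer for 30 min at 37C in the dark; fluorescence read at 544/590 nm.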
# [2] = read-out: alkyl and aryl transferase (GSTA2), GSTA2 (gene 2939); assay: CLD_GSTA2_6hr: CellzDirect (CLD) Gene Expression Assay for alkyl and aryl transferase (GSTA2) at 6 hours (AID 2283666)
# Outline: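 GSTA2 transcript induction at 6 h, quantified by nuclease protection (qNPA) with chemiluminescent detection, in human liver primary hepatocytes exposed to several compound concentrations with 0.2% DMSO as baseline; phase-contrast morphology annotated apparent cytotoxicity.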
# [3] = Tanguay_ZF_120hpf_TR_legacy: (Legacy) Oregon State University Tanguay Lab 120 Hour Post-fertilization zebrafish Assay for Touch Response (AID 2283667)
# Outline: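 Readout is presence or absence of touch response in 120 hpf zebrafish larvae, assessed by brightfield observation after continuous static exposure at 28C. Final vehicle was 0.64% (vol/vol) DMSO.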
# [4] = read-out: organic anion transporter (SLCO1B1), SLCO1B1 (gene 10599); assay: CLD_SLCO1B1_6hr: CellzDirect (CLD) Gene Expression Assay for organic anion transporter (SLCO1B1) at 6 hours (AID 2283668);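 further: active means mRNA induction above DMSO baseline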
# Outline: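 SLCO1B1 mRNA induction measured 6 h after dosing by quantitative nuclease protection with chemiluminescent read-out, in human primary hepatocyte cultures given chemicals at several concentrations (vehicle 0.2% DMSO). Increase over DMSO baseline fitted; morphology-based cytotoxicity annotated yes/no.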
# [5] = read-out: glucuronosyltransferase (UGT1A1), UGT1A1 (gene 54658); assay: CLD_UGT1A1_6hr: CellzDirect (CLD) Gene Expression Assay for glucuronosyltransferase (UGT1A1) at 6 hours (AID 2283672)
# Outline: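 UGT1A1 mRNA induction, read by quantitative nuclease protection assay, 6 h after dosing primary human hepatocytes (two donors, 0.2% DMSO vehicle). Gain of signal fitted relative to vehicle.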
# [6] = read-out: xenobiotic metabolism (CYP1A1), CYP1A1 (gene 1543); assay: CLD_CYP1A1_24hr: CellzDirect (CLD) Gene Expression Assay for xenobiotic metabolism (CYP1A1) at 24 hours (AID 2283673);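 further: CYP1A1 mRNA level by quantitative nuclease protection with chemiluminescence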
# Outline: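 Transcript levels were read at 24 h by qNPA chemiluminescence in human liver primary cells. Cells got daily fresh dosing at multiple concentrations (vehicle 0.2% DMSO). Induction fitted upward against DMSO; phase-contrast cytotoxicity annotated.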
# [7] = read-out: ABC Transporter (ABCB11), ABCB11 (gene 8647); assay: CLD_ABCB11_24hr: CellzDirect (CLD) Gene Expression Assay for ABC Transporter (ABCB11) at 24 hours (AID 2283674; active means hit-call score of the fitted dose curve at least 0.9, where 1 is the maximum; inactive means score below 0.9)
# Outline: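 ABCB11 transcript was quantified by qNPA chemiluminescence in cultured human liver hepatocytes 24 hours after dosing. Fresh dosing solutions were applied on consecutive days, against a 0.2% DMSO vehicle. Cytotoxicity was noted by phase-contrast morphology.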
# [8] = CLD_ACTIN_24hr: CellzDirect (CLD) Gene Expression Assay for Baseline Control (Actin) at 24 hours (AID 2283670)
# Outline: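 This 24 h qNPA (S1 nuclease protection, chemiluminescence) actin transcript readout in cultured human liver primary cells serves as baseline control. Signal is fitted upward relative to 0.2% DMSO; chemicals tested at multiple concentrations across two donor preparations.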
# [9] = read-out: xenobiotic metabolism (CYP1A2), CYP1A2 (gene 1544); assay: CLD_CYP1A2_6hr: CellzDirect (CLD) Gene Expression Assay for xenobiotic metabolism (CYP1A2) at 6 hours (AID 2283663);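 on AC50: potency is for induction meaning a rise in mRNA above DMSO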
# Outline: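 mRNA levels quantified by quantitative nuclease protection assay with chemiluminescence, 6 h after dosing human primary hepatocyte cultures (two donors) across several concentrations, vehicle 0.2% DMSO. Induction fitted upward versus DMSO; phase-contrast cytotoxicity annotated.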
# [10] = read-out: sulfotransferase (SULT2A), SULT2A1 (gene 6822); assay: CLD_SULT2A_6hr: CellzDirect (CLD) Gene Expression Assay for sulfotransferase (SULT2A) at 6 hours (AID 2283669);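 further: hits raise transcript level above the DMSO vehicle baseline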
# Outline: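 Measured 6 h after dosing, SULT2A1 mRNA in human hepatocyte lysates was quantified by S1 nuclease protection with chemiluminescent detection. Increases fitted against 0.2% DMSO vehicle baseline; phase-contrast cytotoxicity recorded yes/no.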
smiles,measurement,setting,value
C=C(C)[C@H]1Cc2c(ccc3c2O[C@@H]2COc4cc(OC)c(OC)cc4[C@@H]2C3=O)O1,AC50,[1],26.5 µM (active)
same,outcome,[2],inactive
same,outcome,[3],inactive
same,outcome,[4],inactive
same,outcome,[5],inactive
same,AC50,[6],3.38 µM (active)
same,outcome,[7],inactive
CCOP(=S)(OCC)Oc1ccc2c(C)c(Cl)c(=O)oc2c1,AC50,[1],38.5 µM (active)
same,outcome,[2],inactive
same,outcome,[3],inactive
same,outcome,[8],inactive
same,outcome,[5],inactive
same,AC50,[6],1.89 µM (active)
same,outcome,[7],inactive
CCOP(=S)(Oc1cnc(C(C)(C)C)nc1)OC(C)C (centres undefined),AC50,[1],36.2 µM (active)
same,outcome,[9],inactive
same,outcome,[2],inactive
same,outcome,[3],inactive
same,outcome,[4],inactive
same,outcome,[5],inactive
same,AC50,[6],7.48 µM (active)
same,outcome,[7],inactive
CC1=NNC(=O)N(/N=C/c2cccnc2)C1,outcome,[9],inactive
same,outcome,[2],inactive
same,outcome,[3],inactive
same,outcome,[4],inactive
same,outcome,[5],inactive
same,AC50,[6],4.96 µM (active)
same,outcome,[7],inactive
CCCSP(=O)(OCC)SCCC,AC50,[1],19.4 µM (active)
same,outcome,[9],inactive
same,outcome,[4],inactive
same,outcome,[5],inactive
same,AC50,[6],2.42 µM (active)
same,outcome,[7],inactive
CCOC(=O)CC(SP(=O)(OC)OC)C(=O)OCC (centres undefined),AC50,[1],29.2 µM (active)
same,outcome,[9],inactive
same,outcome,[3],inactive
same,outcome,[5],inactive
same,AC50,[6],5.29 µM (active)
same,outcome,[7],inactive
COP(=O)(NC(C)=O)SC (centres undefined),AC50,[1],31.8 µM (active)
same,outcome,[9],inactive
same,outcome,[3],inactive
same,outcome,[4],inactive
same,outcome,[10],inactive
same,outcome,[8],inactive
same,outcome,[5],inactive
CC1(C(=O)Nc2ccc(O)c(Cl)c2Cl)CCCCC1,outcome,[1],inactive
same,outcome,[2],inactive
same,outcome,[3],inactive
same,outcome,[8],inactive
same,outcome,[5],inactive
same,outcome,[7],inactive
CNC(=O)Oc1cccc2c1OC(C)(C)O2,AC50,[9],3.97 µM (active)
same,outcome,[2],inactive
same,outcome,[3],inactive
same,outcome,[8],inactive
same,outcome,[5],inactive
CC[C@H](C)[C@H]1O[C@]2(C=C[C@@H]1C)C[C@@H]1C[C@@H](C/C=C(\C)[C@@H](O[C@H]3C[C@H](OC)[C@@H](O[C@H]4C[C@H](OC)[C@@H](NC)[C@H](C)O4)[C@H](C)O3)[C@@H](C)/C=C/C=C3\CO[C@@H]4[C@H](O)C(C)=C[C@@H](C(=O)O1)[C@]34O)O2,AC50,[9],10.5 µM (active)
same,outcome,[2],inactive
same,AC50,[3],0.0479 µM (active)
same,AC50,[4],30.7 µM (active)
same,outcome,[8],inactive
same,outcome,[5],inactive
same,outcome,[6],inactive
same,AC50,[7],0.205 µM (active)
CCCOCC(=Nc1ccc(Cl)cc1C(F)(F)F)n1ccnc1,outcome,[1],inactive
same,AC50,[9],1.89 µM (active)
same,outcome,[2],inactive
same,outcome,[3],inactive
same,outcome,[4],inactive
same,outcome,[5],inactive
same,AC50,[6],2.36 µM (active)
CCC(CC)Nc1c([N+](=O)[O-])cc(C)c(C)c1[N+](=O)[O-],outcome,[9],inactive
same,outcome,[3],inactive
same,outcome,[4],inactive
same,outcome,[5],inactive
same,AC50,[6],20 µM (active)
CCCCOC(=O)[C@@H](C)Oc1ccc(Oc2ccc(C#N)cc2F)cc1,outcome,[9],inactive
same,outcome,[3],inactive
same,outcome,[8],inactive
same,outcome,[5],inactive
same,outcome,[6],inactive
same,outcome,[7],inactive
Cc1cc(C2CC2)nc(Nc2ccccc2)n1,AC50,[9],1.99 µM (active)
same,outcome,[5],inactive
same,AC50,[6],29.9 µM (active)
CN(C)C(=O)Nc1cccc(C(F)(F)F)c1,outcome,[9],inactive
same,outcome,[3],inactive
same,outcome,[5],inactive
same,AC50,[6],2.41 µM (active)
COP(=O)(OC)C(O)C(Cl)(Cl)Cl (centres undefined),outcome,[2],inactive
same,outcome,[3],inactive
same,outcome,[4],inactive
same,outcome,[8],inactive
same,outcome,[5],inactive
same,outcome,[7],inactive
CSc1nnc(C(C)(C)C)c(=O)n1N,outcome,[9],inactive
same,outcome,[4],inactive
same,outcome,[10],inactive
same,outcome,[8],inactive
same,outcome,[5],inactive
same,outcome,[6],inactive
same,outcome,[7],inactive
CCCCSP(=O)(SCCCC)SCCCC,AC50,[9],2.96 µM (active)
same,outcome,[3],inactive
same,outcome,[5],inactive
same,AC50,[6],4.53 µM (active)
CNc1cnn(-c2cccc(C(F)(F)F)c2)c(=O)c1Cl,AC50,[9],38.7 µM (active)
same,outcome,[2],inactive
same,outcome,[3],inactive
same,outcome,[5],inactive
same,AC50,[6],5.85 µM (active)
CN1COCN(Cc2cnc(Cl)s2)C1=N[N+](=O)[O-],outcome,[9],inactive
same,outcome,[2],inactive
same,outcome,[8],inactive
same,outcome,[5],inactive
same,outcome,[6],inactive
CCCCN(CC)c1c([N+](=O)[O-])cc(C(F)(F)F)cc1[N+](=O)[O-],outcome,[9],inactive
same,outcome,[2],inactive
same,outcome,[3],inactive
same,outcome,[5],inactive
same,AC50,[6],8.49 µM (active)
CC(C)=CC1C(C(=O)OCN2C(=O)C3=C(CCCC3)C2=O)C1(C)C (centres undefined),outcome,[9],inactive
same,outcome,[2],inactive
same,outcome,[3],inactive
same,outcome,[5],inactive
same,outcome,[6],inactive
same,outcome,[7],inactive
CCc1cnc(C2=NC(C)(C(C)C)C(=O)N2)c(C(=O)O)c1 (centres undefined),outcome,[2],inactive
same,outcome,[3],inactive
same,outcome,[4],inactive
same,outcome,[8],inactive
same,outcome,[5],inactive
O=[N+]([O-])c1cc(C(F)(F)F)c(Cl)c([N+](=O)[O-])c1Nc1ncc(C(F)(F)F)cc1Cl,outcome,[3],inactive
same,outcome,[4],inactive
same,AC50,[6],0.485 µM (active)
CC(C1CC1)C(O)(Cn1cncn1)c1ccc(Cl)cc1 (centres undefined),AC50,[9],0.00638 µM (active)
same,outcome,[3],inactive
same,outcome,[5],inactive
same,AC50,[6],11.9 µM (active)
COc1cccc(C(=O)NN(C(=O)c2cc(C)cc(C)c2)C(C)(C)C)c1C,outcome,[9],inactive
same,outcome,[2],inactive
same,outcome,[3],inactive
same,outcome,[8],inactive
same,outcome,[5],inactive
same,AC50,[6],36.4 µM (active)
same,outcome,[7],inactive
CCNc1nc(Cl)nc(NC(C)(C)C#N)n1,outcome,[9],inactive
same,outcome,[3],inactive
same,outcome,[5],inactive
same,outcome,[6],inactive
CON=C(C(=O)OC)c1ccccc1CON=C(C)c1cccc(C(F)(F)F)c1,outcome,[3],inactive
same,outcome,[4],inactive
same,outcome,[8],inactive
same,outcome,[5],inactive
same,outcome,[6],inactive
same,outcome,[7],inactive
